{
  "source": "PubChem BioAssay (NCATS)",
  "note": "“And” between values parts separate entries of the source, which are not always exact repeats. Equal values may be shown once. Inconclusive results are not listed. Unmarked numbers belong to inactive results. The source made the active and inactive calls. Calls come from the whole dose curve; as a rule, active = well fitted curve in the direction sought with a large enough effect; inconclusive = small, poorly fitted or top-dose-only effect, or another doubt; inactive = no such curve, though single readings can be large; an effect the other way counts as inactive or inconclusive. % is set by controls: 0 for no effect and ±100 for the full control effect.",
  "data": [
    {"assay": "qHTS assay to identify small molecule inhibitors of chordoma cells - UCH-2 (AID 1259356)", "conditions": "UCH-2 chordoma viability, CellTiter-Glo ATP luminescence, 48 h; series mostly up to 46.1 µM; activity change, negative = inhibition: at the top concentration", "values": [
      {"smiles": "Cc1cc(O)cc2c1O[C@](C)(CCC[C@H](C)CCC[C@H](C)CCCC(C)C)CC2", "activity change, negative = inhibition": "-4.13%"},
      {"smiles": "Cn1cc[nH]c1=S", "activity change, negative = inhibition": "9.52% [at 20.6 µM]"},
      {"smiles": "C[C@]12CC[C@@H]3c4ccc(O)cc4CC[C@H]3[C@@H]1CC[C@@H]2OC(=O)CCC1CCCC1", "outcome": "inactive"},
      {"smiles": "O=C(O)c1ccccc1-c1ccc(C(F)(F)F)cc1", "activity change, negative = inhibition": "0.583%"},
      {"smiles": "O=C1c2c(O)cccc2Cc2cccc(O)c21", "activity change, negative = inhibition": "3.68%"},
      {"smiles": "CC1=C(C/C=C(\\C)CCC[C@H](C)CCC[C@H](C)CCCC(C)C)C(=O)c2ccccc2C1=O", "activity change, negative = inhibition": "14.6%"},
      {"smiles": "C/C(=C(\\CCOP(=O)(O)O)SC(=O)c1ccccc1)N(C=O)Cc1cnc(C)nc1N", "activity change, negative = inhibition": "5.69% [at 20.6 µM]"},
      {"smiles": "O=c1cc[nH]c(=S)[nH]1", "activity change, negative = inhibition": "1.13%"},
      {"smiles": "CC(=O)c1ccc2c(c1)N(CCCN(C)C)c1ccccc1S2", "activity change, negative = inhibition": "-3.31% [at 20.6 µM]"},
      {"smiles": "NCCNCCNCCNCCN", "activity change, negative = inhibition": "6.06%"},
      {"smiles": "O=C(O)[C@H](O)c1ccccc1", "activity change, negative = inhibition": "10.4%"},
      {"smiles": "CCCCOc1cc(C(=O)OCCN(CC)CC)ccc1N", "activity change, negative = inhibition": "4.35% [at 20.6 µM]"},
      {"smiles": "CN1CCOC(c2ccccc2)c2ccccc2C1", "note": "(stereo not given)", "activity change, negative = inhibition": "7.35% [at 20.6 µM]"},
      {"smiles": "NC1[C@H]2CN(c3nc4c(cc3F)c(=O)c(C(=O)O)cn4-c3ccc(F)cc3F)C[C@@H]12", "note": "(stereo not given in full)", "activity change, negative = inhibition": "12.9%"},
      {"smiles": "CCCCc1ncc(/C=C(\\Cc2cccs2)C(=O)O)n1Cc1ccc(C(=O)O)cc1", "activity change, negative = inhibition": "-11.8%"},
      {"smiles": "c1ccc(CN(CC2=NCCN2)c2ccccc2)cc1", "activity change, negative = inhibition": "15.2%"},
      {"smiles": "CCn1cc(C(=O)O)c(=O)c2cnc(N3CCNCC3)nc21", "activity change, negative = inhibition": "4.41% [at 20.6 µM]"},
      {"smiles": "CC(COc1ccccc1)NC(C)C(O)c1ccc(O)cc1", "note": "(stereo not given)", "activity change, negative = inhibition": "10.3% [at 20.6 µM]"},
      {"smiles": "C[C@@H](O)[C@H](N)C(=O)O", "activity change, negative = inhibition": "2.76%"},
      {"smiles": "O=c1cc(CO)occ1O", "activity change, negative = inhibition": "0.159%"},
      {"smiles": "NS(=O)(=O)c1cc2c(cc1Cl)NC(CSCc1ccccc1)=NS2(=O)=O", "activity change, negative = inhibition": "-11.6% [at 20.6 µM]"},
      {"smiles": "[Cl][In]([Cl])[Cl]", "activity change, negative = inhibition": "6.73%"},
      {"smiles": "CCN(CC)CCSC(=O)C(c1ccccc1)c1ccccc1", "outcome": "inactive"},
      {"smiles": "NC(=O)NNc1ccccc1", "outcome": "inactive"},
      {"smiles": "[O-][n+]1cccc(CO)c1", "activity change, negative = inhibition": "5.61%"},
      {"smiles": "CS(=O)(=O)c1ccc([C@@H](O)[C@@H](CF)NC(=O)C(Cl)Cl)cc1", "activity change, negative = inhibition": "1.27% [at 20.6 µM]"},
      {"smiles": "Cn1c(=O)c2c(ncn2CC2OCCO2)n(C)c1=O", "activity change, negative = inhibition": "-6.61%"},
      {"smiles": "Cc1ncc(COP(=O)(O)O)c(C=O)c1O", "activity change, negative = inhibition": "-0.0201%"},
      {"smiles": "CCOC(CN1CCN(CC(C)C(=O)c2ccccc2)CC1)c1ccccc1", "note": "(stereo not given)", "activity change, negative = inhibition": "-19.4%"},
      {"smiles": "COc1cc(C(=O)N2CCOCC2)cc(OC)c1OC", "outcome": "inactive"},
      {"smiles": "CC(=O)Oc1c(C)c(C)c2c(c1C)CC[C@@](C)(CCC[C@H](C)CCC[C@H](C)CCCC(C)C)O2", "outcome": "inactive"},
      {"smiles": "CC1CC(OC(=O)C(O)c2ccccc2)CC(C)(C)N1C", "note": "(stereo not given)", "activity change, negative = inhibition": "2.14%"},
      {"smiles": "CCCCCCCCCCCCCCCCCCOCC(O)CO", "note": "(stereo not given)", "activity change, negative = inhibition": "9.84%"},
      {"smiles": "Cc1cc2nc3c(=O)[nH]c(=O)nc-3n(C[C@H](O)[C@H](O)[C@H](O)CO)c2cc1C", "outcome": "inactive"},
      {"smiles": "CC(C)(C)C(=O)C(Oc1ccc(Cl)cc1)n1ccnc1", "note": "(stereo not given)", "activity change, negative = inhibition": "8.53%"},
      {"smiles": "CC(=O)Nc1ccc(/C=N/NC(N)=S)cc1", "outcome": "inactive"},
      {"smiles": "O=C(O)[C@@H]1CSCN1", "activity change, negative = inhibition": "1.12%"},
      {"smiles": "Nc1ccc(S(=O)(=O)Nc2ccc(Cl)nn2)cc1", "activity change, negative = inhibition": "6.24% [at 20.6 µM]"},
      {"smiles": "O=c1cc[nH]c(=O)[nH]1", "activity change, negative = inhibition": "-0.491%"},
      {"smiles": "NC(CSCC(=O)O)C(=O)O", "note": "(stereo not given)", "activity change, negative = inhibition": "5.14%"}
    ]},
    {"assay": "P-glycoprotein substrates identified in KB-8-5-11 adenocarcinoma cell line, qHTS therapeutic library screen (AID 1346987); note: nearly all actives have a fitted effect of over 65% in size; note: potency is the fitted concentration of half-maximal effect", "conditions": "KB-8-5-11 (P-gp overexpressing) viability, CellTiter-Glo, 72 h; series mostly up to 44.5 µM; activity change, negative = cytotoxicity: at the top concentration", "how_it_was_run": "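KB-8-5-11: colchicine-selected sub-line of KB-3-1 over-expressing P-gp; assay medium lacked colchicine. 72 h drug exposure at 37 degree C, CellTiter-Glo.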", "values": [
      {"smiles": "Cc1cc(O)cc2c1O[C@](C)(CCC[C@H](C)CCC[C@H](C)CCCC(C)C)CC2", "Potency": "inactive"},
      {"smiles": "Cn1cc[nH]c1=S", "activity change, negative = cytotoxicity": "3.3% [at 17.3 µM]"},
      {"smiles": "C[C@]12CC[C@@H]3c4ccc(O)cc4CC[C@H]3[C@@H]1CC[C@@H]2OC(=O)CCC1CCCC1", "Potency": "6.51 µM (active) and 8.2 µM (active)"},
      {"smiles": "O=C(O)c1ccccc1-c1ccc(C(F)(F)F)cc1", "activity change, negative = cytotoxicity": "1.64%"},
      {"smiles": "O=C1c2c(O)cccc2Cc2cccc(O)c21", "activity change, negative = cytotoxicity": "8.43%"},
      {"smiles": "CC1=C(C/C=C(\\C)CCC[C@H](C)CCC[C@H](C)CCCC(C)C)C(=O)c2ccccc2C1=O", "activity change, negative = cytotoxicity": "0.705%"},
      {"smiles": "C/C(=C(\\CCOP(=O)(O)O)SC(=O)c1ccccc1)N(C=O)Cc1cnc(C)nc1N", "activity change, negative = cytotoxicity": "16.1% [at 17.3 µM]"},
      {"smiles": "O=c1cc[nH]c(=S)[nH]1", "activity change, negative = cytotoxicity": "4.46%"},
      {"smiles": "CC(=O)c1ccc2c(c1)N(CCCN(C)C)c1ccccc1S2", "activity change, negative = cytotoxicity": "-17% [at 17.3 µM]"},
      {"smiles": "NCCNCCNCCNCCN", "activity change, negative = cytotoxicity": "4.93%"},
      {"smiles": "O=C(O)[C@H](O)c1ccccc1", "activity change, negative = cytotoxicity": "7.73%"},
      {"smiles": "CCCCOc1cc(C(=O)OCCN(CC)CC)ccc1N", "Potency": "inactive"},
      {"smiles": "CN1CCOC(c2ccccc2)c2ccccc2C1", "note": "(stereo not given)", "Potency": "inactive"},
      {"smiles": "NC1[C@H]2CN(c3nc4c(cc3F)c(=O)c(C(=O)O)cn4-c3ccc(F)cc3F)C[C@@H]12", "note": "(stereo not given in full)", "activity change, negative = cytotoxicity": "-19.5%"},
      {"smiles": "CCCCc1ncc(/C=C(\\Cc2cccs2)C(=O)O)n1Cc1ccc(C(=O)O)cc1", "Potency": "inactive"},
      {"smiles": "c1ccc(CN(CC2=NCCN2)c2ccccc2)cc1", "Potency": "inactive"},
      {"smiles": "CCn1cc(C(=O)O)c(=O)c2cnc(N3CCNCC3)nc21", "activity change, negative = cytotoxicity": "3.24% [at 17.3 µM]"},
      {"smiles": "CC(COc1ccccc1)NC(C)C(O)c1ccc(O)cc1", "note": "(stereo not given)", "activity change, negative = cytotoxicity": "11% [at 17.3 µM]"},
      {"smiles": "C[C@@H](O)[C@H](N)C(=O)O", "activity change, negative = cytotoxicity": "20.5%"},
      {"smiles": "O=c1cc(CO)occ1O", "Potency": "inactive"},
      {"smiles": "NS(=O)(=O)c1cc2c(cc1Cl)NC(CSCc1ccccc1)=NS2(=O)=O", "activity change, negative = cytotoxicity": "-8.95% [at 17.3 µM]"},
      {"smiles": "[Cl][In]([Cl])[Cl]", "Potency": "inactive"},
      {"smiles": "CCN(CC)CCSC(=O)C(c1ccccc1)c1ccccc1", "Potency": "inactive"},
      {"smiles": "NC(=O)NNc1ccccc1", "Potency": "inactive"},
      {"smiles": "[O-][n+]1cccc(CO)c1", "activity change, negative = cytotoxicity": "-21.6%"},
      {"smiles": "CS(=O)(=O)c1ccc([C@@H](O)[C@@H](CF)NC(=O)C(Cl)Cl)cc1", "activity change, negative = cytotoxicity": "-8.35%"},
      {"smiles": "Cn1c(=O)c2c(ncn2CC2OCCO2)n(C)c1=O", "Potency": "inactive"},
      {"smiles": "Cc1ncc(COP(=O)(O)O)c(C=O)c1O", "activity change, negative = cytotoxicity": "-10.3%"},
      {"smiles": "CCOC(CN1CCN(CC(C)C(=O)c2ccccc2)CC1)c1ccccc1", "note": "(stereo not given)", "activity change, negative = cytotoxicity": "-21.1%"},
      {"smiles": "COc1cc(C(=O)N2CCOCC2)cc(OC)c1OC", "Potency": "inactive"},
      {"smiles": "CC(=O)Oc1c(C)c(C)c2c(c1C)CC[C@@](C)(CCC[C@H](C)CCC[C@H](C)CCCC(C)C)O2", "Potency": "inactive"},
      {"smiles": "CC1CC(OC(=O)C(O)c2ccccc2)CC(C)(C)N1C", "note": "(stereo not given)", "Potency": "inactive"},
      {"smiles": "CCCCCCCCCCCCCCCCCCOCC(O)CO", "note": "(stereo not given)", "activity change, negative = cytotoxicity": "7.98%"},
      {"smiles": "Cc1cc2nc3c(=O)[nH]c(=O)nc-3n(C[C@H](O)[C@H](O)[C@H](O)CO)c2cc1C", "Potency": "inactive"},
      {"smiles": "CC(C)(C)C(=O)C(Oc1ccc(Cl)cc1)n1ccnc1", "note": "(stereo not given)", "activity change, negative = cytotoxicity": "-6.25%"},
      {"smiles": "CC(=O)Nc1ccc(/C=N/NC(N)=S)cc1", "Potency": "inactive"},
      {"smiles": "O=C(O)[C@@H]1CSCN1", "activity change, negative = cytotoxicity": "2.75%"},
      {"smiles": "Nc1ccc(S(=O)(=O)Nc2ccc(Cl)nn2)cc1", "Potency": "inactive"},
      {"smiles": "O=c1cc[nH]c(=O)[nH]1", "activity change, negative = cytotoxicity": "10.5%"},
      {"smiles": "NC(CSCC(=O)O)C(=O)O", "note": "(stereo not given)", "activity change, negative = cytotoxicity": "-3.07%"}
    ]}
  ]
}
